± gives the standard deviation of the averaged measurements.
Assays:
Details in all cases: concentration: 10 µM; 24 h
HCC1569 [1] = experiment: cell number relative to DMSO (% of DMSO); higher = more cells (less growth inhibition / toxicity)
Outline: (§1)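 Six fields per well were imaged at ×10 after the cells were fixed in 3.7% formaldehyde and stained with a rabbit anti-H1.0 antibody, an AlexaFluor 647 secondary and DAPI. The HCC1569 and TDF cells had been plated at 800 per well in 384-well plates (RPMI, 10% FBS) and treated in triplicate with compounds at 10 µM for 24 h at 37 °C. The values are the median of replicates of H1.0 nuclear intensity or cell number, as percent of the plate control. Smoothing for positional effects was applied to HCC1569 data.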

TDF [2] = experiment: as above
Outline: as §1

TDF [3] = experiment: H1.0 immunofluorescence intensity relative to DMSO (% of DMSO); higher = stronger H1.0 induction, active = 120 or more
Outline: as §1

HCC1569 [4] = experiment: H1.0 immunofluorescence intensity relative to DMSO (% of DMSO); higher = stronger H1.0 induction, active = 140 or more
Outline: as §1
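Throughout, for H1.0 immunofluorescence intensity relative to DMSO: TDF is a line of transformed human dermal fibroblasts of mesenchymal origin.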
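Throughout, for cell number relative to DMSO: TDF denotes transformed human dermal fibroblasts of mesenchymal origin.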

| SMILES | cell number (HCC1569 [1]) | cell number (TDF [2]) | H1.0 immunofluorescence intensity (TDF [3]) | H1.0 immunofluorescence intensity (HCC1569 [4]) |
| --- | --- | --- | --- | --- |
| CCCCCCCCC=CCC=CCC=CCCCC(=O)O [5(Z), 8(Z), 11(Z)-Eicosatrienoic Acid] | 102 ± 2.9 | 105 ± 7.9 | 98.1 (inactive) | 97.8 (inactive) |
| O=C1C(Cl)=C(N2C(=O)CCC2=O)C(=O)c2ccccc21 [MEK Inhibitor II] | 98.9 | 110 | 90.5 (inactive) | 121 (inactive) |
| COc1ccc(C(=O)/C(Cc2cc(OC)c(OC)c(OC)c2)=C(\C(=O)[O-])c2ccc3c(c2)OCO3)cc1.[Na+] | 97.7 | 98.7 | 88.2 (inactive) | 103 (inactive) |
| O=C(O)COC(=O)Cc1ccccc1Nc1c(Cl)cccc1Cl [Aceclofenac] | 104 | 101 | 95.3 (inactive) | 103 (inactive) |
| CC(=O)OC12COC1CC(O)C1(C)C(=O)C(O)C3=C(C)C(OC(=O)C(O)C(NC(=O)OC(C)(C)C)c4ccccc4)CC(O)(C(OC(=O)c4ccccc4)C21)C3(C)C (stereo not given) [Docetaxil] | 61.6 | 13 | 147 (active) | 144 (active) |
| COc1cc2c(cc1OC)C1C(=O)c3ccc4c(c3OC1CO2)C=CC(C)(C)O4 (stereo not given) [Degeulin] | 72.6 | 76.5 | 106 (inactive) | 121 (inactive) |
| CC(c1cc2ccccc2s1)N(O)C(N)=O (stereo not given) [Zileuton] | 102 | 98.4 | 94.2 (inactive) | 101 (inactive) |
| COc1cc(NC(C)CCCN)c2ncccc2c1 (stereo not given) [Primaquine] | 102 | 104 | 96.2 (inactive) | 113 (inactive) |
| CC1(C(=O)O)CCC2(C)CCC3(C)C(=CC(=O)C4C5(C)CCC(O)C(C)(C)C5CCC43C)C2C1 (stereo not given) | 102 | 108 | 98.4 (inactive) | 84.4 (inactive) |
| CN1C(=O)CC(C(=O)O)C1c1cccnc1 (stereo not drawn) [Trans-4-Cotininecarboxylic acid] | 98.4 | 100 | 93.3 (inactive) | 85.3 (inactive) |
| NC(=O)c1ccc(-c2nc(-c3ccc4c(c3)OCCO4)c(-c3ccccn3)[nH]2)cc1 [Casein Kinase I Inhibitor, D4476] | 92.2 | 97 | 95.4 (inactive) | 127 (inactive) |
| CC(=O)OC1CC2CCC3C(CCC4(C)C3CC([N+]3(C)CCCCC3)C4OC(C)=O)C2(C)CC1N1CCCCC1 (stereo not given) [Vecuronium] | 103 | 95.7 | 99.2 (inactive) | 110 (inactive) |
| COC(=O)C1C2CC3c4[nH]c5cc(OC)ccc5c4CCN3CC2CC(OC(=O)c2cc(OC)c(OC)c(OC)c2)C1OC (single isomer, unassigned; (-)) [(-)-Isoreserpine] | 98.9 | 107 | 102 (inactive) | 98 (inactive) |
| C=C1C(=CC=C2CCCC3(C)C2CCC3C(C)CCCC(C)C)CC(O)CC1O (stereo not given) [Alfacalcidol] | 100 | 101 | 96.5 (inactive) | 101 (inactive) |
| NCC1OC(OC2C(CO)OC(OC3C(O)C(N)CC(N)C3OC3OC(CO)C(O)C(O)C3N)C2O)C(N)C(O)C1O.O=S(=O)(O)O (stereo not given) [Paromomycin sulfate] | 105 | 106 | 93.7 (inactive) | 101 (inactive) |
| Fc1ccc(Cl)cc1-c1nc(Nc2ccncc2)c2nccnc2n1 | 98.4 | 91.6 | 98.2 (inactive) | 113 (inactive) |
| O=C(O)C(=S)Cc1ccc(I)cc1 [(2Z)-3-(4-iodophenyl)-2-sulfanyl-2-propenoic acid] | 106 | 104 | 95.6 (inactive) | 94.8 (inactive) |
| NS(=O)(=O)c1cc(C2(O)NC(=O)c3ccccc32)ccc1Cl (stereo not given) | 101 | 98.1 | 96.1 (inactive) | 104 (inactive) |
| COCCCCC(=NOCCN)c1ccc(C(F)(F)F)cc1.O=C(O)C=CC(=O)O [Fluvoxamine maleate] | 98.6 | 97.1 | 95.3 (inactive) | 92.4 (inactive) |
| NC1CCN(O)C1=O (racemic) | 101 | 104 | 84.3 (inactive) | 82.9 (inactive) |
| NC(=O)c1ncn(C2OC(CO)C(O)C2O)n1 (stereo not given) [Ribavirin] | 97.5 ± 3 | 105 ± 3.3 | 94.5 (inactive) | 112 (inactive) |
| N#CC(=C(N)Sc1ccccc1N)c1cccc(C(O)c2ccncc2)c1 (stereo not given) [MEK Inhibitor I] | 77.2 | 86.8 | 98.7 (inactive) | 176 (active) |
| C=CC[C@H](N)C(=O)O [L-allylglycine] | 101 | 99.3 | 95.9 (inactive) | 92.4 (inactive) |
| Cc1nc(C(=O)N2CCC[C@H]2Cc2nnc(-c3ccccc3)o2)c(-c2ccccc2F)s1 | 96.3 | 113 | 97.5 (inactive) | 95.5 (inactive) |
| CC1C(=O)OC2C(O)C34C5CC(C(C)(C)C)C36C(OC(=O)C6O)OC4(C(=O)O5)C12O (stereo not given) [Ginkgolide B] | 104 | 104 | 101 (inactive) | 82.4 (inactive) |

| SMILES | cell number (HCC1569 [1]) | cell number (TDF [2]) | H1.0 immunofluorescence intensity (TDF [3]) | H1.0 immunofluorescence intensity (HCC1569 [4]) |
| --- | --- | --- | --- | --- |
| CC(=O)OCC(=O)[C@@]1(O)CC[C@H]2[C@@H]3CCC4=CC(=O)C=C[C@]4(C)[C@H]3[C@@H](O)C[C@@]21C | 99.3 | 103 | 93.1 (inactive) | 101 (inactive) |
| CC(C)(C)c1nc2c3cc[nH]c(=O)c3c3cc(F)ccc3c2[nH]1 | 110 | 103 | 87 (inactive) | 101 (inactive) |
| CC(=O)C1(O)CCC2C3CCC4=CC(=O)CCC4(C)C3CCC21C (stereo not drawn) [17alpha-hydroxyprogesterone] | 98.8 | 98.3 | 99 (inactive) | 99.8 (inactive) |
| CN(c1ncccc1CNc1nc(Nc2ccc3c(c2)CC(=O)N3)ncc1C(F)(F)F)S(C)(=O)=O | 54.6 | 32.3 | 116 (inactive) | 118 (inactive) |
| NC(N)=Nc1nc(CSCCC(N)=NS(N)(=O)=O)cs1 [Famotidine] | 102 | 102 | 94.4 (inactive) | 89.7 (inactive) |
| COc1ccc(-n2c(SCC#N)nc3sc4c(c3c2=O)CCCC4)cc1 | 91.9 | 92.5 | 86.3 (inactive) | 108 (inactive) |
| CS(=O)(=O)c1ccc(C2=C(c3ccccc3)C(=O)OC2)cc1 [Rofecoxib] | 98.3 | 88.9 | 98.4 (inactive) | 111 (inactive) |
| O=C(COc1ccc(Cl)cc1)NC1CCC(NC(=O)COc2ccc(Cl)cc2)CC1 (stereo not given) | 104 | 100 | 90.5 (inactive) | 92.9 (inactive) |
| Cc1ccc(NC(=O)c2ccc(CN3CCN(C)CC3)cc2)cc1Nc1nc(-c2cccnc2)cs1 [Masatinib(AB1010)] | 82.7 | 79.9 | 109 (inactive) | 141 (active) |
| CCN(CC)CCCCN1c2ccccc2Oc2ccc(Cl)cc21.Cl [Akt Inhibitor X] | 83 | 87.1 | 108 (inactive) | 150 (active) |
| CN(C)CCCC1(c2ccc(F)cc2)OCc2cc(C#N)ccc21 (stereo not given) [Citalopram] | 103 | 114 | 91.3 (inactive) | 100 (inactive) |
| CC1COC2=C1C(=O)C(=O)c1c2ccc2c1CCCC2(C)C (stereo not given) [Cryptotanshinone] | 96.6 | 64.9 | 106 (inactive) | 100 (inactive) |
| CN(C)CCC=C1c2ccccc2COc2ccc(CC(=O)O)cc21 [Olopatadine] | 102 | 106 | 90.3 (inactive) | 102 (inactive) |
| CC(=O)OCC=C(C)C=CC=C(C)C=CC1=C(C)CCCC1(C)C [Vitamin A acetate] | 98.7 | 107 | 91.8 (inactive) | 119 (inactive) |
| CN(Cc1ccc(C(C)(C)C)cc1)Cc1cccc2ccccc12 [Butenafine] | 101 | 92.9 | 104 (inactive) | 100 (inactive) |
| CC(C)(C)NCC(O)c1ccc(O)c(CO)c1.CC(C)(C)NCC(O)c1ccc(O)c(CO)c1.O=S(=O)(O)O (stereo not given) [Salbutamol hemisulfate] | 99.9 | 103 | 84.9 (inactive) | 106 (inactive) |
| CCCCCCC=CC=CCCCCCCCC(=O)O [9(Z), 11(Z)-octadecadienoic acid] | 99.8 | 108 | 107 (inactive) | 103 (inactive) |
| CNNCc1ccc(C(=O)NC(C)C)cc1 [Procarbazine] | 102 | 106 | 92.4 (inactive) | 108 (inactive) |
| CC(C)(C#N)c1ccc(N2C(=O)OCc3cnc4ccc(-c5cnc6ccccc6c5)cc4c32)cc1 | 59.8 | 44.1 | 101 (inactive) | 206 (active) |
| Clc1ccc2c(c1)CCc1cccnc1C2=C1CCNCC1 [Desloratadine] | 98.1 | 102 | 109 (inactive) | 108 (inactive) |
| C=CCCCCCCCCC(=O)O [10-Undecenoic acid] | 102 | 103 | 104 (inactive) | 105 (inactive) |
| COc1ccc2c(c1)c(CC(=O)N1CCOCC1)c(C)n2C(=O)c1ccc(Cl)cc1 | 102 | 104 | 94.6 (inactive) | 104 (inactive) |
| CN(C)C(=S)NN=C(c1ccccn1)c1ccccn1 [(Z)-di(2-pyridinyl)methanone N,N-dimethylthiosemicarbazone] | 75.1 | 52.4 | 107 (inactive) | 106 (inactive) |
| CC(C(=O)O)c1ccc2c(c1)Cc1cccnc1O2 (stereo not given) [Pranoprofen] | 98.6 | 94.7 | 103 (inactive) | 102 (inactive) |
| COc1ccccc1OCC(O)CO (stereo not given) [Guaifenesin] | 102 | 102 | 98 (inactive) | 116 (inactive) |

Reference: the supplement of paper PMC7156485
